ELG1 genotox – qHTS screen for small molecules that induce genotoxicity in human embryonic kidney (HEK293T) cells expressing luciferase-tagged ELG1; Potency, µM (doses to about 46 µM), for the others: top-dose activity change, positive = activation, hits mostly activators; HEK293T ELG1-luciferase reporter, luminescence, 16 h; hit rate 1.3% among 330,000; AID 504466, 2011; note: % of control where 0% means no effect; nearly all actives have a fitted effect of over 60% in size
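ELG1-luciferase HEK293T cells, 2,000/well; compound pinned in; 16 hr, 37 °C, 5% CO2; ONE-Glo, 30 min RT; luminescence on CCD imager.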
SMN2 splice enh – qHTS Assay for Enhancers of SMN2 Splice Variant Expression; hit rate 2.8% among 210,000; Potency, µM (series often up to 46.1 µM), for the others: at the highest dose activity change, positive = activation, actives largely listed as activators; HEK293 SMN2-luciferase splicing reporter, luminescence, 30-36 h; note: % of control where 0% means no effect; nearly all actives have a fitted effect of over 55% in size
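HEK293 cells carry an SMN2 minigene-luciferase reporter in which exon 7 inclusion puts luciferase in frame. Cells were seeded at 2000 cells/well, attached for 10-12 hours, then exposed to compounds for 30-36 hours at 37C before ONE-Glo luminescence.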
FLuc modulator – qHTS profiling assay for firefly luciferase inhibitor/activator using purifed enzyme and Km concentrations of substrates (counterscreen for miR-21 project). Luciferin 4-monooxygenase (Photinus pyralis), P08659. purified FLuc, Km substrates, luminescence inhibition. Potency, µM (titrated, usually from 57.5 µM), inactives show at the top dose activity change, negative = inhibition, actives largely listed as inhibitors. hit rate 6.9% among 360,000;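 note: plate controls were vehicle for no effect and reference inhibitor for full effect; nearly all actives have a fitted effect of over 55% in size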
Target sequence (P08659 whole entry, looked up): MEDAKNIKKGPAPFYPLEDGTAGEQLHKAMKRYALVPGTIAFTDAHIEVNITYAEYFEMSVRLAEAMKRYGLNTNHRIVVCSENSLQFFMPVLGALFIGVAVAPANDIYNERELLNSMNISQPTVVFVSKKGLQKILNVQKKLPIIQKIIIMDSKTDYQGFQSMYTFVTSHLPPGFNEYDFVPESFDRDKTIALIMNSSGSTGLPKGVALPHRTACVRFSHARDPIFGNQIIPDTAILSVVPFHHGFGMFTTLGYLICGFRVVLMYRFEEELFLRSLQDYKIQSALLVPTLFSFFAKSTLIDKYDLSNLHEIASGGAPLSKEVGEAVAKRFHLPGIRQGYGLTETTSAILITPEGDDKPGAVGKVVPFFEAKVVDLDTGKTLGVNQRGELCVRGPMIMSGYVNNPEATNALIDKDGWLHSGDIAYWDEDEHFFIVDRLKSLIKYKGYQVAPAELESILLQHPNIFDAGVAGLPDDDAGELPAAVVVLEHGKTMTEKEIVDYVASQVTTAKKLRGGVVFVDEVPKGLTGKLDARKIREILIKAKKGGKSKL
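Biochemical qHTS of compounds, final roughly 60 µM downward over six points, against 10 nM purified firefly luciferase using Km concentrations of substrates (10 uM D-luciferin, 10 uM ATP) in Tris acetate pH 7.5 buffer; luminescence output.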
Rab9 promoter act – qHTS Assay for Rab9 Promoter Activators; hit rate 2.8% among 320,000; Huh7 Rab9 promoter-luciferase reporter, luminescence, 24 h; Potency, µM (top dose mostly 9.22 µM), for the others: at the top dose activation, negative = inhibition, usual class: activators; note: % of control where 0% means no effect; nearly all actives have a fitted effect of over 60% in size
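Measured in stably transfected Huh7 cells bearing a Rab9 promoter–luciferase construct: 24 h compound treatment at 37 °C, followed by luminescence detection.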
NPC1 prom act – qHTS Assay for NPC1 Promoter Activators; Huh7 NPC1 promoter luciferase reporter, 24 h; Potency, µM (doses to about 9.22 µM), for the others: at the top dose activation, usual class: activators; hit rate 2.4% among 320,000; note: % of control where 0% means no effect; nearly all actives have a fitted effect of over 60% in size
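NPC1 promoter–luciferase Huh7 cells; 24 h compound; luminescence.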
ELG1 repair inh – qHTS screen for small molecules that inhibit ELG1-dependent DNA repair in human embryonic kidney (HEK293T) cells expressing luciferase-tagged ELG1; hit rate 2.3% among 330,000; Potency, µM (titrated, usually from 46.1 µM), for the others: at the top dose activity change, negative = inhibition, most hits filed as inhibitors; HEK293T ELG1-luciferase reporter, luminescence, 16 h; DNA damage induced by 5-fluorouridine; note: % is set by controls: 0 for no effect and ±100 for the full control effect; nearly all actives have a fitted effect of over 55% in size
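DMSO vehicle served as the neutral condition. Each well held 2,000 cells given 5-fluorouridine plus compound; after 16 hr at 37 °C/5% CO2, ONE-Glo was added and luciferase measured 30 min later.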
Active calls of the source: *; ? = inconclusive; / = no result given; [ ] = another dose, or the depositor's remark. This is a sample that favours compounds with a hit; in the whole collection about 9.2% have one here. Calls come from the whole dose curve; as a rule, active = well fitted curve in the direction sought with a large enough effect; inconclusive = small, poorly fitted or top-dose-only effect, or another doubt; inactive = no such curve, though single readings can be large; an effect the other way counts as inactive or inconclusive. Potency is the fitted concentration of half-maximal effect.

SMILES | ELG1 genotox | SMN2 splice enh | FLuc modulator | Rab9 promoter act | NPC1 prom act | ELG1 repair inh
CCOc1ccc2nc(NC(=O)CCn3cccc3)sc2c1 | 1% | 12% | ? | 20% | 15% | ?
O=S(=O)(c1ccc(NC(=S)NCc2ccc(F)cc2)cc1)N1CCOCC1 | -7% | / | 6% | 0% | 2% | -7%
CCCCCOC(=O)c1[nH]c2c(c1C)C(=O)C(C(=O)OC)C(C)C2 (centres undefined) | 23% | -5% | 11µM* | ? | 20% | -23%
CCCCC(=O)/C=C/n1c(=S)oc2ccccc21 | -11% | -6%[1.84 µM] | 2.4µM* | -35% | -19% | ?
COc1ccc(COc2ccccc2C(=O)NCc2ccccc2)cc1F | -7% | -50% | -1% | -11% | 0% | 26µM*
Cc1ccc(NC(=O)c2ccc3c(c2)N(CC(=O)N2CCCCC2)C(=O)C(C)(C)O3)cc1 | -2% | 28% | 1% | 0% | -2% | 13µM*
O=c1[nH]c2ccccc2c2cn(-c3ccccc3)nc12 | ? | / | 13µM* | ? | 2.8µM* | ?
O=C(O)Cn1c(=O)c2c3c(sc2n(Cc2ccccc2F)c1=O)CCCC3 | 0% | / | -1% | 0% | -5% | 7%
Cc1ccc(S(=O)(=O)c2ncccc2N)cc1 | 2% | / | -1% | -2%[1.84 µM] | -12% | -6%
COc1ccc(C(=O)O/N=C(\N)c2ccncc2)cc1OC | 17% | 17% | -12% | 10% | -1% | ?
Cc1ccc2c(c1C)NC(=O)C21N2CCCC2C(C(=O)c2ccc3ccccc3c2)C12C(=O)Nc1ccccc12 (centres undefined) | -8% | / | 9.5µM* | 12% | 0% | -7%
COc1cccc(OCc2cc(C(=O)N(C)CCC3CCCCO3)no2)c1 (centres undefined) | 12% | / | ? | ? | ? | ?
Cc1ccc(C(=O)N/C(=C\c2ccc(Cl)cc2)C(=O)NCC2CCCO2)cc1 (centres undefined) | 15% | 2% | 0% | 0% | -6% | 2%
C=CCn1cccc(C(=O)Nc2ccc(C)c(Cl)c2)c1=O | ? | / | 9.5µM* | ? | 2.5µM* | ?
CSc1ccccc1C(=O)Nc1nc2ccccc2[nH]1 | ? | 14µM* | ? | 4.5µM* | 3.2µM* | ?
Cc1cccc(Cn2c(SCc3ccc(C(=O)NCc4cccs4)cc3)nc3cccnc32)c1 | / | / | -15% | / | / | /
CC1CC(C)CN(C(=O)CSc2nnc(N)s2)C1 (centres undefined) | 0% | / | -3% | -1% | -1% | 17%
O=C(NCc1ccc2c(c1)OCO2)c1cnc2n(c1=O)CCS2 | -1% | 7% | -1% | -6% | 3% | 13%
CCN(CC)C(=O)c1[nH]cnc1C(=O)NCC(=O)OC(C)(C)C | 0% | / | -3% | 2% | -1% | -11%
O=c1cc(-c2ccccc2Cl)oc2c([N+](=O)[O-])c(O)cc(O)c12 | -16% | 29% | -19% | -4% | 15% | 3.7µM*
CC(=O)Nc1cccc(-c2nc3ccccc3o2)c1 | ? | / | 19µM* | 30% | 28% | 0%
COc1ccccc1NC(=O)CC1Sc2ccc(C(F)(F)F)cc2NC1=O (centres undefined) | / | ? | 0% | / | / | /
N/C(=N\O)c1ccccc1N1CCCCC1 | -5% | / | -2% | -1% | 0% | -3%
Cc1cc(C)n(-c2nc3ccccc3nc2Nc2cccc(C(=O)NCCc3ccccc3)c2)n1 | / | 0% | -2% | / | / | /
Cc1csc2c(=O)n(CCO)c(=O)[nH]c12 | 0% | / | -1% | -5% | -1% | -3%

Compound activity: PubChem, National Center for Advancing Translational Sciences (NCATS)
